High-throughput results (PubChem BioAssay)
This is a sample that favours compounds with a hit; in the whole collection about 21% have one here.
Pf growth 48h: P. falciparum growth inhibition at 48 hours (one generation). P. falciparum luciferase growth in erythrocytes, 48 h. Potency, µM (top dose mostly 28.7 µM), for the others: at the top dose activity change, negative = inhibition, usual class: inhibitors. hit rate 5.9% among 310,000. AID 504832; further: potency means the concentration at half of the fitted maximal effect; on the % scale 0 is the no-effect control and ±100 the full control effect
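Luciferase-expressing parasites in RBCs, 2% Hct / 0.1% parasitemia final; RPMI 1640 + 0.5% Albumax; 37 C, 5% CO2, one generation; luminescence read-out, lower signal = inhibition.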
Shiga inhibitor: inhibitors of Shiga toxin in Vero cells; Vero cells, Shiga toxin protein synthesis inhibition reporter; inhibition, % at 38.7 µM; hit rate 9.2% among 290,000; AID 2315; in the data active means inhibition mostly above about 28%, no sharp cut-off; inactive means mostly below about 43%; further: 0% is about no effect
NS1 inh: influenza NS1 inhibition; hit rate 0.4% among 270,000; Potency, µM (top dose mostly 46.1 µM), without a hit: top-dose activity, positive = more growth; calls by dose curve; further: potency means the concentration at half of the fitted maximal effect; actives are rising curves; nearly all actives have a fitted effect of over 50% in size
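OD600 was taken as the measure of yeast growth restored by compound in an NS1-expressing S. cerevisiae strain. Cells had been washed out of glucose medium and diluted 1:100 into galactose -URA medium, pH 6.0.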
Cycloheximide cs: counter-screen for Shiga toxin inhibitors: cycloheximide protein synthesis inhibition; cell reporter, cycloheximide protein synthesis inhibition counterscreen; max response, %; AID 2314; hit rate 12% among 300,000; in the data active means max response mostly above about 13%, no sharp cut-off; inactive means mostly below about 14%; further: read at 38.3 µM for the half of the compounds with a filed dose; 0% is about no effect
Pf growth 96h: P. falciparum growth inhibition at 96 hour, primary screen for plastid delayed-death inhibitors; P. falciparum luciferase reporter growth, 96 h; Potency, µM (top dose mostly 28.7 µM), inactives show at the highest dose activity change, negative = inhibition, hits mostly inhibitors; hit rate 6.9% among 320,000; AID 504834; further: potency means the concentration at half of the fitted maximal effect; on the % scale 0 is the no-effect control and ±100 the full control effect
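P. falciparum expressing integrated firefly luciferase grown in erythrocytes (2% hematocrit, 0.05% parasitemia final) with compounds for 96 hours at 37 C, 5% CO2. Growth inhibition read as loss of luminescence after adding luciferase detection reagent.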
An asterisk follows results filed as active; i = inactive; ? = inconclusive; . = no result given; ! = a repeat was not active; [ ] = remark or other dose. Unless noted, the call rests on the fitted dose curve; in most records, active means well fitted inhibition curve with a large enough effect; inconclusive means small, poorly fitted or top-dose-only effect, or another doubt; inactive means no such curve, though single readings can be large or run the other way.

SMILES | Pf growth 48h | Shiga inhibitor | NS1 inh | Cycloheximide cs | Pf growth 96h
O=C(NC(=S)NC1CCCc2ccccc21)c1ccc(F)cc1 (configuration not stated) | -69% | -10 | -14% | 8 | ?
CCn1c(SCC(=O)C(C)(C)C)nnc1-c1cnccn1 | -25% | 1 | -3% | -1 | 8%
O=C(Cn1c2[n+](c3ccccc31)CC(O)CS2)c1ccccc1 (configuration not stated) | 2.1µM* | -8 | 1% | 7 | 64%
O=[N+]([O-])c1cc(CN2CCOCC2)c2cccnc2c1O | 4.1µM* | 6 | . | 10 | -16%
NS(=O)(=O)c1ccc(N/C=C\C(=O)c2ccc(F)cc2)cc1 | 214% | 65* | -1% | 29* | ?
CC(C)(C)OC(=O)CC[C@@H](C(=O)N1CCN(C(=O)OC(C)(C)C)CC1)n1cc(C(Cc2ccc(O)cc2)NC(=O)OC(C)(C)C)nn1 (some centres not stated) | ? | 1 | -2% | 1 | 4.7µM*
O=C(N/N=C/c1cccs1)c1cc(-c2ccc3ccccc3c2)n[nH]1 | ? | 54* | 16% | 39* | ?
CCN(CC)c1ccc(NC(=O)c2ccccn2)cc1S(=O)(=O)Nc1ccccc1OC | 5.9µM* | . | . | . | 10µM*
CCc1cccc2c(C(=S)N3CCOCC3)c[nH]c12 | -14% | 66 | 5% | -1 | -4%
Cc1ccc(-n2ncc3c(NCc4ccc5c(c4)OCO5)ncnc32)c(C)c1 | ? | -7 | -7% | -3 | 0%
Cn1c(C(=O)N2CCN(c3ccccn3)CC2)cc2c(=O)n(C)c3ccccc3c21 | . | . | 2% | . | .
N/C(=N\OC(=O)Cc1ccccc1)c1ccncc1 | 2% | 32 | -1% | 1 | -6%
O=C(/C=C/c1ccc2c(c1)OCO2)Nc1c(C(=O)O)[nH]c2ccccc12 | 8% | 55* | 20% | 50* | i
O=c1cc(O)c2ccccc2n1Cc1ccccc1 | ? | -5 | . | 4 | -19%
O=C(NC1CCCCC1)c1cc(-c2ccc(O)cc2)on1 | 36% | 71* | 3% | 33* | 38%
CCOc1ccc(NC(=O)COc2cccc3c2CCN(Cc2cccnc2)C3=O)cc1 | 12µM* | -16 | 5% | 0 | ?
O=S(=O)(c1ccc2nc(-c3ccccc3)[nH]c2c1)N1CCN(c2ccc(Cl)cc2)CC1 | 12µM* | -12 | 14% | -6 | ?
CSc1nsc(SCC(=O)Nc2ccc(C(C)=O)cc2)n1 | . | 72* | -6% | 47* | -45%
N#Cc1c(NC(=O)c2ccco2)sc2c1CCC2 | ? | -25 | -4% | -4 | ?
Cc1ccc(/C=C/c2ccc3cccc(O)c3n2)s1 | -26% | 95* | -12% | 58* | -51%
CCCC(=O)Nc1ccc(Sc2ccc([N+](=O)[O-])cc2)cc1 | 12µM* | -4 | -6% | -1 | 15µM*
Fc1ccc(NC(=S)N2CCN(c3ncccn3)CC2)cc1 | 15% | -3 | 0% | 11 | -23%
CN1C2CCC1/C(=C/c1cccn1C)C(=O)/C2=C\c1cccn1C | -17% | -19 | 14% | -5 | -2%
COc1ccc(C(c2nnnn2CCc2ccccc2)N2CCN(C3CCCC3)CC2)cc1 (configuration not stated) | 8% | 60* | -5% | 42* | -5%[5.75 µM]
CCCCN(C)C(=O)CCCCn1c(=O)[nH]c2cc(OCC)c(OCC)cc2c1=O | 10µM* | -15 | -2% | -2 | ?
SMILES | Pf growth 48h | Shiga inhibitor | NS1 inh | Cycloheximide cs | Pf growth 96h
COc1ccc(OC)c(Cc2nnc(CCC(=O)NC3CCCCCCC3)o2)c1 | -18% | 77* | -1% | 33* | ?
CCN(CC)CCN1C(=O)c2ccccc2NC1c1ccc(Br)cc1 (configuration not stated) | 1µM* | -29 | . | -17 | 13µM*
CCOC(=O)COc1cnc2ccccc2n1 | ? | 13 | 5% | 2 | 0%
CN1C2C=C3C(C#N)=C(N)C(C#N)(C#N)[C@H](c4c(F)cccc4F)[C@H]3C1CC2 (some centres not stated) | ? | -4 | -3% | -3 | ?
O=C(COc1c(Cl)cc(Cl)cc1Cl)c1ccc(Cl)cc1 | 0% | -10 | 4% | -1 | 12µM*
COc1ccccc1NC(=O)CSc1nc2ccccc2nc1N1CC(C)OC(C)C1 (configuration not stated) | ? | 5 | ? | 3 | ?
Cn1c(C(=O)N2CCN(c3ccc(Cl)cc3)CC2)cc2c(=O)[nH]c3ccccc3c21 | ? | -21 | -33% | -6 | -17%
COc1cccc2c(=O)c3ccccc3oc12 | 123% | 67* | -2% | 55*! | 12%
NC(=O)c1ccc[n+](CC(=O)c2ccc(Br)cc2)c1 | -3% | 13 | . | 7 | 5%
Cc1ccc(NC(=O)C[n+]2cc(-c3ccccc3)n3c2CCC3)cc1 | 10µM* | 19 | 4% | 2 | 2.1µM*
COC(=O)NN=C1CCC(c2ccccc2)CC1 (configuration not stated) | 10% | 30* | 1% | 25 | ?
O=C(Nc1ccn(Cc2ccc(Cl)cc2)n1)c1ccc2c(c1)OCO2 | 4% | 50* | -131% | 22 | .
Cc1cc(O)c(-c2cc(O)c(C)cc2O)cc1O | ? | 11 | 8% | 10* | -15%
CC(C)(C)c1ccc(-c2nnc(N)s2)cc1 | -3% | 80* | -30% | 59* | 0%
O=C(Nc1ccc2[nH]c(=O)[nH]c2c1)c1cccc([N+](=O)[O-])c1 | 62% | -7 | 18% | -2 | 34%
Cc1ccc2c(=O)cc(C(=O)NC3CCS(=O)(=O)C3)oc2c1C (configuration not stated) | 10% | 13 | 14% | 13 | ?
COc1cccc(C2(O)CCN(C(=O)Cc3cccnc3)CC2)c1 | 2% | 27 | 0% | -4 | 15%
CSc1nnc(-c2sccc2OCc2ccccc2)n1C | -4% | -12 | -12% | -4 | 18%
O=S(=O)(Nc1cccc2cccnc12)c1ccc(Br)cc1 | . | -11 | . | -3 | .
Cc1ccc(NC(=O)c2ccc(=O)[nH]c2)cc1S(=O)(=O)N1CCCCC1 | ? | -5 | -2% | -9 | 46%
CCc1cccc(C)c1NC(=O)CSc1nnc(C)o1 | 4% | -29 | 13% | 12 | 199%
O=C(CC12CC3CC(CC(C3)C1)C2)NCO | 29% | 27 | 11% | 0 | 7%[5.75 µM]
COc1ccccc1OCC(O)Cn1c(=N)n(CCN2CCCCC2)c2ccccc21 (configuration not stated) | 3.3µM* | 18 | -5% | -2 | -22%
COc1ccc(Cl)cc1NC(=O)Nc1ccccc1SC | 14%[5.75 µM] | 24 | . | 8 | 38%[5.75 µM]
CCCOc1ccc(C(=O)CCN2CCCCC2)cc1 | 13% | -11 | -43% | 5 | .
CCN(C(=O)c1ccc2c(c1)OCO2)C1CCS(=O)(=O)C1 (configuration not stated) | 2% | . | . | . | 29%
Cc1cc(NC(=O)c2ccccc2)ncc1NC(=O)c1cccs1 | 118% | 124* | -4% | 40* | 3%
